The values that follow come from PubChem BioAssay (EPA / NIEHS).

Several values for one entry are separate records, joined by “and”; a condition that tells them apart may be missing. Equal entries are not always repeated. The source holds several records for some structures; these can differ, active in one and inactive in another. Activity calls are given as the source filed them. Rule for the calls: active = hit-call score of the fitted dose curve at least 0.9, where 1 is the maximum; inactive = score below 0.9.

Read-out in one assay: Bcl-2 (BAD) gene, BAD (gene 572)
The assay can be described thus: LTEA_HepaRG_BAD: Life Technologies and Expression Analysis (LTEA) Assay for Bcl-2 (BAD) gene using HepaRG (AID 2283469). The conditions noted are these: mRNA level, 48 h; actives raise or lower the signal. The method, boiled down:
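Read-out: qRT-PCR of BAD mRNA, normalized to three housekeeping genes. Human HepaRG cultures got 48 h chemical exposure in 0.5% DMSO, duplicate eight-point half-log series topping at 100 uM. Gain or loss of signal fitted versus DMSO vehicle.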
`CNC(=O)/C=C(\C)OP(=O)(OC)OC`: the compound was called inactive.

`N#Cc1c(Cl)c(Cl)c(Cl)c(C#N)c1Cl`: the outcome was inactive.

Consider `CC1(C)C(C=C(Cl)Cl)C1C(=O)OC(C#N)c1ccc(F)c(Oc2ccccc2)c1` (stereo not given), for which the compound was called inactive.

In the case of `O=C(NC(=O)c1c(F)cccc1F)Nc1ccc(OC(F)(F)C(F)OC(F)(F)F)c(Cl)c1` (stereo not given), the result was inactive.

Take `O=C(Nc1ccccc1)Nc1cnns1`: the compound was classed as inactive.

For `O=S(=O)(O)C(F)(F)C(F)(F)C(F)(F)C(F)(F)C(F)(F)C(F)(F)C(F)(F)C(F)(F)F`, the compound was called inactive.

Take `CCc1ccc(C(=O)NN(C(=O)c2cc(C)cc(C)c2)C(C)(C)C)cc1`: the call was inactive.

On to `COP(=O)(OC)OC=C(Cl)Cl`, for which the compound was called inactive.

Take `CC[C@H](C)[C@H]1O[C@]2(C=C[C@@H]1C)C[C@@H]1C[C@@H](C/C=C(\C)[C@@H](O[C@H]3C[C@H](OC)[C@@H](O[C@H]4C[C@H](OC)[C@@H](O)[C@H](C)O4)[C@H](C)O3)[C@@H](C)/C=C/C=C3\CO[C@@H]4[C@H](O)C(C)=C[C@@H](C(=O)O1)[C@]34O)O2` (tested in a mixture with another compound): the call was inactive.

Take `Clc1ccccc1-c1nnc(-c2ccccc2Cl)nn1`: the compound was called inactive.

Regarding `CNC(=O)Oc1ccccc1OC(C)C`, the compound was called inactive.

Regarding `O=C1c2ccccc2C(=O)N1SC(Cl)(Cl)Cl`, the call was inactive.

`CCOC1Oc2ccc(OS(C)(=O)=O)cc2C1(C)C` (stereo not given): the call was inactive.

As for `O=C(O)CCCOc1ccc(Cl)cc1Cl`, the compound was called inactive.

Consider `CC(C)(C)C(O)/C(=C\c1ccc(Cl)cc1Cl)n1cncn1` (stereo not given), for which the call was inactive.

On to `CCOCN(C(=O)CCl)c1c(C)cccc1CC`, for which the outcome was inactive.

As for `CCCN(CCOc1c(Cl)cc(Cl)cc1Cl)C(=O)n1ccnc1`, the compound was classed as inactive.

In the case of `Cc1[nH]c(=O)n(C(C)(C)C)c(=O)c1Cl`, the compound was called inactive.

For `CC(C)OC(=O)Nc1cccc(Cl)c1`, the call was inactive.

Consider `CCC(C)(NC(=O)c1cc(Cl)c(C)c(Cl)c1)C(=O)CCl` (stereo not given), for which the compound was classed as inactive.

For `CNC(=O)CSP(=S)(OC)OC`, the call was inactive.

For the compound `CC1(c2ccc(Oc3ccccc3)cc2)OC(=O)N(Nc2ccccc2)C1=O` (stereo not given), the result was inactive.

Take `CNC(=O)Oc1cccc(N=CN(C)C)c1`: the compound was classed as inactive.

Read-out in another assay: Bcl-2 (BAX) gene, BAX (gene 581)
The assay can be described thus: LTEA_HepaRG_BAX: Life Technologies and Expression Analysis (LTEA) Assay for Bcl-2 (BAX) gene using HepaRG (AID 2283470). Conditions: mRNA level, 48 h; actives raise or lower the signal. The method, boiled down: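 Human HepaRG cells treated in duplicate for 48 h across eight concentrations (max 100 uM, 0.5% DMSO); BAX expression measured by qRT-PCR.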
Consider `CNC(=O)/C=C(\C)OP(=O)(OC)OC`, for which the outcome was inactive.

What is called AC50 is the midpoint of the concentration-response curve, whichever way the signal moves. For the compound `N#Cc1c(Cl)c(Cl)c(Cl)c(C#N)c1Cl`, the concentration at half-maximal activity (AC50) was 23.9 µM (active).

Take `CC1(C)C(C=C(Cl)Cl)C1C(=O)OC(C#N)c1ccc(F)c(Oc2ccccc2)c1` (stereo not given): the result was inactive.

Consider `O=C(NC(=O)c1c(F)cccc1F)Nc1ccc(OC(F)(F)C(F)OC(F)(F)F)c(Cl)c1` (stereo not given), for which the compound was classed as inactive.

On to `O=C(Nc1ccccc1)Nc1cnns1`, for which the outcome was inactive.

In the case of `O=S(=O)(O)C(F)(F)C(F)(F)C(F)(F)C(F)(F)C(F)(F)C(F)(F)C(F)(F)C(F)(F)F`, the half-maximal activity concentration (AC50) was 50 µM (active) and 48 µM (active); the call was inactive.

Turning to `CCc1ccc(C(=O)NN(C(=O)c2cc(C)cc(C)c2)C(C)(C)C)cc1`, the compound was called inactive.

Consider `COP(=O)(OC)OC=C(Cl)Cl`, for which the compound was classed as inactive.

On to `CC[C@H](C)[C@H]1O[C@]2(C=C[C@@H]1C)C[C@@H]1C[C@@H](C/C=C(\C)[C@@H](O[C@H]3C[C@H](OC)[C@@H](O[C@H]4C[C@H](OC)[C@@H](O)[C@H](C)O4)[C@H](C)O3)[C@@H](C)/C=C/C=C3\CO[C@@H]4[C@H](O)C(C)=C[C@@H](C(=O)O1)[C@]34O)O2` (tested in a mixture with another compound), for which the half-maximal activity concentration (AC50) was 7.73 µM (active).

On to `Clc1ccccc1-c1nnc(-c2ccccc2Cl)nn1`, for which the call was inactive.

With `CNC(=O)Oc1ccccc1OC(C)C`, the compound was called inactive.

Regarding `O=C1c2ccccc2C(=O)N1SC(Cl)(Cl)Cl`, the call was inactive.

As for `CCOC1Oc2ccc(OS(C)(=O)=O)cc2C1(C)C` (stereo not given), the compound was classed as inactive.

With `O=C(O)CCCOc1ccc(Cl)cc1Cl`, the call was inactive.

For the compound `CC(C)(C)C(O)/C(=C\c1ccc(Cl)cc1Cl)n1cncn1` (stereo not given), the half-maximal activity concentration (AC50) is 59.4 µM (active).

For the compound `CCOCN(C(=O)CCl)c1c(C)cccc1CC`, the result was inactive.

Take `CCCN(CCOc1c(Cl)cc(Cl)cc1Cl)C(=O)n1ccnc1`: the concentration at half-maximal activity (AC50) is 50 µM (active).

Take `Cc1[nH]c(=O)n(C(C)(C)C)c(=O)c1Cl`: the outcome was inactive.

In the case of `CC(C)OC(=O)Nc1cccc(Cl)c1`, the compound was classed as inactive.

Regarding `CCC(C)(NC(=O)c1cc(Cl)c(C)c(Cl)c1)C(=O)CCl` (stereo not given), the compound was classed as inactive.

Consider `CNC(=O)CSP(=S)(OC)OC`, for which the compound was called inactive.

Turning to `CC1(c2ccc(Oc3ccccc3)cc2)OC(=O)N(Nc2ccccc2)C1=O` (stereo not given), the half-maximal activity concentration (AC50) was 12.2 µM (active).

For the compound `CNC(=O)Oc1cccc(N=CN(C)C)c1`, the result was inactive.

Read-out in a further assay: adenosine kinase (ADK) gene, ADK (gene 132)
The experiment in a line: LTEA_HepaRG_ADK: Life Technologies and Expression Analysis (LTEA) Assay for adenosine kinase (ADK) gene using HepaRG (AID 2283471). Conditions: mRNA level, 48 h; actives raise or lower the signal. In a few lines: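 HepaRG (human liver), 48 h chemical exposure, 8-pt half-log series, top 100 uM, 0.5% DMSO vehicle. Readout: ADK mRNA by qRT-PCR vs housekeeping genes; bidirectional curve fit relative to DMSO baseline.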
For `Clc1ccccc1-c1nnc(-c2ccccc2Cl)nn1`, the outcome was inactive.

In the case of `CNC(=O)CSP(=S)(OC)OC`, the outcome was inactive.

As for `CC1(c2ccc(Oc3ccccc3)cc2)OC(=O)N(Nc2ccccc2)C1=O` (stereo not given), the AC50 was 73.7 µM (active).
